Bioassay records: PubChem BioAssay, several laboratories
Shown are actives, neighbours in structure and some others; about 2.9% of the full set was active somewhere.
GRK2 aptamer HTS = compounds blocking aptamer binding on GRK2 – biochemical, human GRK2, bead flow cytometry, HTS, primary screen; FAM-aptamer displacement from GRK2; inhibition of aptamer binding, % at 10 µM; 0.59% of 330,000 active; Beta-adrenergic receptor kinase 1 (Homo sapiens), P25098;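 active means inhibition of aptamer binding above 40%, roughly 3 SD of noise, on plates passing a quality check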;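 further: median bead fluorescence of bound FAM aptamer so fluorescent compounds give negative values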
Exocytosis inh = LAMP-1 surface exposure blockers, TALL-104 cells – cell-based, flow cytometry, MLPCN library, primary screen. 0.66% of 360,000 active. TALL-104 LAMP-1 surface exposure; cells stimulated with thapsigargin and PMA. inhibition, % at 10 µM;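 active means inhibition above about 55%, limit read from the data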
PP1 inh = PP1-alpha phosphatase inhibitors, primary screen, counter-screen for PP5 inhibitor project, biochemical, fluorescence, OMFP substrate, single point | 0.9% of 320,000 active | Serine/threonine-protein phosphatase PP1-alpha catalytic subunit (Homo sapiens), P62136 | purified PP1alpha | inhibition, % at 6.7 µM | AID 2235, 2010;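 active means inhibition above the mean inhibition of all tested compounds plus 3 SD, computed separately for each screening campaign, cut at about 15% in these data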
Target sequence (P62136 whole entry, looked up): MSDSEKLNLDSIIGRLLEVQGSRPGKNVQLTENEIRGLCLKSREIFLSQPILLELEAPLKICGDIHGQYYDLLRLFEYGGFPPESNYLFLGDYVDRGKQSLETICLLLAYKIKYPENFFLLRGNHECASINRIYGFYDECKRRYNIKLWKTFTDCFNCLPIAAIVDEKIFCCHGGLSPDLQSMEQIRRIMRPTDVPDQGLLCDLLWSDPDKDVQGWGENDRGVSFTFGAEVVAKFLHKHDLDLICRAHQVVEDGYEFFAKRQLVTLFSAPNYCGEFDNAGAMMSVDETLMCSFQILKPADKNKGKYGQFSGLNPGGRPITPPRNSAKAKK
NadD block = inhibitors of S. aureus NadD, primary screen, biochemical, colorimetric, uHTS; purified NadD enzyme, colorimetric absorbance read-out; AID 602399, 2012; Nicotinate-nucleotide adenylyltransferase NadD (Staphylococcus aureus N315); 0.78% of 360,000 active; inhibition, % at 20 µM; in the data active means inhibition above about 26%
B2AR ag = beta2AR agonists driving receptor internalization, primary screen, cell-based, FAP fluorogen, flow cytometry. Beta-2 adrenergic receptor (Homo sapiens), P07550. Am2.2-beta2AR cells. response, % (no concentration beside the values). 0.43% of 340,000 active;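 active means response above a set limit, near 3 SD of response in nonfluorescent compounds, cut at about 42% in these data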
Active calls of the source: *.

What do the screens show for `Nc1ccc(NC(=O)c2ccc(C(=O)Nc3ccc(N)cc3)cc2)cc1`?
GRK2 aptamer HTS: 22; Exocytosis inh: -5; PP1 inh: 16*; NadD block: 9; B2AR ag: 1

What do the screens show for `Cc1ccc(/C=C/C(=O)NC2CCCCCCC2)o1`?
GRK2 aptamer HTS: 1; Exocytosis inh: 58*; PP1 inh: -4; NadD block: 6; B2AR ag: 6

Results for COc1cccc(/C=C/C(=O)OCC(=O)Nc2nnc(-c3ccccc3)o2)c1OC ?
Exocytosis inh: 1; NadD block: 6; B2AR ag: -1

How did COc1ccccc1CNC(=O)/C=C/c1ccc(S(=O)(=O)NCc2ccco2)cc1 do in these assays?
GRK2 aptamer HTS: 62*; Exocytosis inh: 0; PP1 inh: 3; NadD block: -3; B2AR ag: 3

What do the screens show for `COc1ccc(N=C2NC(=O)/C(=C\C=C\c3ccccc3)S2)cc1`?
GRK2 aptamer HTS: 0; Exocytosis inh: 2; PP1 inh: -3; NadD block: 26*; B2AR ag: 3

How did CCN1/C(=C/c2ccc3cc(C)ccc3[n+]2CC)Sc2cc(C)c(C)cc21 do in these assays?
Exocytosis inh: 57*; NadD block: 26; B2AR ag: inactive

Results for COCCNC(=O)CSc1nc2nn(-c3ccccc3)c(=O)c-2c2n1CCCCC2 ?
GRK2 aptamer HTS: 0; Exocytosis inh: -3; PP1 inh: 4; NadD block: 4; B2AR ag: -4

What do the screens show for `C[C@H]1[C@H](C)CC[C@]2(C(=O)O)CC[C@]3(C)C(=CC[C@@H]4[C@@]5(C)C[C@@H](O)[C@H](O)C(C)(C)[C@@H]5CC[C@]43C)[C@H]12`?
GRK2 aptamer HTS: 0; Exocytosis inh: 3; PP1 inh: -3; NadD block: 35*; B2AR ag: 31

What do the screens show for `CCCOc1ccc(NC(=O)C2CC(=O)N/C(=N/N=C(C)/C=C/c3ccc(N(C)C)cc3)S2)cc1` (configuration not stated)?
GRK2 aptamer HTS: 0; Exocytosis inh: -2; PP1 inh: 8; NadD block: 56*; B2AR ag: 8

How did C#CCOCCOCCOCCNc1nc(N2CCN(C(=O)CCCCCCCCCCNC(=O)[C@H](CO)n3cc(CCCSC)nn3)CC2)nc(N2CCN(C(=O)CCCCCCCCCCNC(=O)[C@H](CCCCN)n3cc(C[C@@H](C)CC)nn3)CC2)n1 do in these assays?
GRK2 aptamer HTS: 0; PP1 inh: 51*

Results for O=C(CNC(=O)c1ccccc1F)OCc1nc2ccc(Cl)cc2n1CCO ?
GRK2 aptamer HTS: 0; Exocytosis inh: -6; PP1 inh: -1; NadD block: 0; B2AR ag: 0

Results for COc1ccc(C(=O)Nc2ccc(Cl)cc2C(=O)N2CCCC(C)C2)cc1OC (configuration not stated) ?
GRK2 aptamer HTS: 23; Exocytosis inh: 9; PP1 inh: -1; NadD block: -4; B2AR ag: -7

What do the screens show for `COc1ccc(OCCN2CCC(C(=O)NC(c3ccc(Cl)cc3)c3cnccn3)CC2)cc1` (configuration not stated)?
Exocytosis inh: -1; NadD block: -8

How did Cn1c(=O)c2c(-c3ccccc3)n(-c3cc([N+](=O)[O-])ccc3O)cc2n(C)c1=O do in these assays?
Exocytosis inh: -4; NadD block: -2

How did COC(=O)c1cc(OC)nc2ccc(Br)cc12 do in these assays?
GRK2 aptamer HTS: 4; Exocytosis inh: -11; PP1 inh: 2; NadD block: -1; B2AR ag: 1

Results for O=C1CN(C(=O)COC(=O)CCC(=O)c2ccc(F)cc2)c2ccccc2N1 ?
GRK2 aptamer HTS: 5; Exocytosis inh: -1; NadD block: 2; B2AR ag: 15

Results for O=C(N=Nc1c(O)[nH]c2ccc(F)cc12)c1ccc(NS(=O)(=O)c2cccs2)cc1 ?
GRK2 aptamer HTS: 2; Exocytosis inh: -3; PP1 inh: -1; NadD block: 39*; B2AR ag: 7

What do the screens show for `O=C(NCCO)Nc1ccc2nc(-c3ccco3)c(-c3ccco3)nc2c1`?
GRK2 aptamer HTS: 0; PP1 inh: 47*

How did Cc1ccc(NC(=O)Nc2ccc3c(c2)nnn3C)cc1C do in these assays?
GRK2 aptamer HTS: 0; Exocytosis inh: 17; PP1 inh: 2; NadD block: 5; B2AR ag: -2

What do the screens show for `c1cncc(N=c2scc(-c3cccc4ccccc34)n2CCCn2ccnc2)c1`?
GRK2 aptamer HTS: 3; Exocytosis inh: 3; PP1 inh: 16*; NadD block: 6; B2AR ag: 11

Results for Cc1nn(C(C)C(=O)NCc2ccccc2Cl)c(=O)c2c1sc1ccccc12 (configuration not stated) ?
GRK2 aptamer HTS: 0; Exocytosis inh: 82*; PP1 inh: 2; NadD block: -2; B2AR ag: 4

What do the screens show for `CCOc1ccc(NC(=O)CN(C)CC(=O)NC2CCCc3ccccc32)cc1OCC` (configuration not stated)?
GRK2 aptamer HTS: 29; Exocytosis inh: 5; PP1 inh: 5; NadD block: 0; B2AR ag: 4

Results for Cc1ccc(S(=O)(=O)N(C)C)cc1NC(=O)COC(=O)COc1ccc2c(C)cc(=O)oc2c1 ?
GRK2 aptamer HTS: 1; Exocytosis inh: -8; NadD block: 0; B2AR ag: -4

How did Cc1ccc(/C=C2\SC(N3CCN(C(c4ccccc4)c4ccccc4)CC3)=NC2=O)o1 do in these assays?
GRK2 aptamer HTS: 0; Exocytosis inh: 20; PP1 inh: 17*; NadD block: 59*; B2AR ag: 16

What do the screens show for `COC(=O)c1ccsc1NC(=O)CCS(=O)(=O)c1ccccc1`?
GRK2 aptamer HTS: 3; Exocytosis inh: 1; PP1 inh: -5; NadD block: -2; B2AR ag: 5

Results for Cc1cccc(C)c1OCc1cc(C(=O)N2CCC(c3ccncc3)CC2)no1 ?
GRK2 aptamer HTS: 0; Exocytosis inh: 13; PP1 inh: 1; NadD block: -7; B2AR ag: -5

Results for Cc1[nH][nH]c(=O)c1C(c1c(C)[nH][nH]c1=O)c1cn(Cc2ccc(F)cc2)c2ccccc12 ?
GRK2 aptamer HTS: 0; Exocytosis inh: 2; PP1 inh: 14; NadD block: 12; B2AR ag: 10

Results for O=C(CCC(=O)OCC(=O)c1ccc(-c2ccccc2)cc1)Nc1cccc2cccnc12 ?
GRK2 aptamer HTS: 0; Exocytosis inh: 0; PP1 inh: 0; NadD block: 4; B2AR ag: -5

Results for COc1cc(NC(C)CCCN)c2ncccc2c1 (configuration not stated) ?
GRK2 aptamer HTS: 0; Exocytosis inh: 4; PP1 inh: 16*; NadD block: -81; B2AR ag: 6
